# A selection: hits, their analogues and other compounds. The true share with any hit is near 12%.
# HCV inh: qHTS Assay for Inhibitors of Hepatitis C Virus (HCV). 340,000 tested, 3.4% active. AID 651820, 2012. Huh7.5.1 HCVcc-Cre infection, luciferase reporter, 44 h. Potency, µM (top dose mostly 41.8 µM), for the others: at the highest dose activity change, negative = inhibition, hits mostly inhibitors; further: on the % scale 0 is the no-effect control and ±100 the full control effect
#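 Luciferase read-out (15 sec integration) after a 15 min room-temperature substrate step quantifies HCVcc-Cre infection. Cells, 1,000 per well, had compound added 4 h post-plating, then virus at ~0.5 moi, and were cultured 44 h.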
# SARS PLpro yeast: qHTS of Yeast-based Assay for SARS-CoV PLP | Potency, µM (top dose mostly 32.9 µM), for the others: at the top dose activity, positive = growth rescue, usual class: activators | S. cerevisiae expressing SARS-CoV PLpro, growth rescue | 330,000 tested, 0.19% active | AID 485353, 2010; calls by dose curve; further: 0% is about no effect; nearly all actives have a fitted effect of over 55% in size
# NS1 inh: qHTS Assay for Inhibitors of Influenza NS1 Protein Function | Potency, µM (titrated, usually from 46.1 µM), without a hit: at the top dose activity, positive = more growth | 270,000 tested, 0.4% active; calls by dose curve; further: actives are rising curves; nearly all actives have a fitted effect of over 50% in size
#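 OD600 was taken as the measure of yeast growth restored by compound in an NS1-expressing S. cerevisiae strain. Cells had been washed out of glucose medium and diluted 1:100 into galactose -URA medium, pH 6.0.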
# Pf growth 48h: Primary qHTS for delayed death inhibitors of the malarial parasite plastid, 48 hour incubation. 310,000 tested, 5.9% active. P. falciparum luciferase growth in erythrocytes, 48 h. AID 504832, 2011. Potency, µM (highest dose often 28.7 µM), without a hit: at the top dose activity change, negative = inhibition, actives largely listed as inhibitors; further: on the % scale 0 is the no-effect control and ±100 the full control effect
#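 A one-generation exposure of luciferase-tagged malaria parasites in RPMI 1640/Albumax erythrocyte culture, 37 C and 5% CO2. Inhibition is inferred from decreased luminescence after adding detection reagent.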
# Pf growth 96h: Primary qHTS for delayed death inhibitors of the malarial parasite plastid, 96 hour incubation. P. falciparum luciferase reporter growth, 96 h. Potency, µM (top dose mostly 28.7 µM), without a hit: top-dose activity change, negative = inhibition, actives largely listed as inhibitors. 320,000 tested, 6.9% active; further: on the % scale 0 is the no-effect control and ±100 the full control effect
#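 P. falciparum expressing integrated firefly luciferase grown in erythrocytes (2% hematocrit, 0.05% parasitemia final) with compounds for 96 hours at 37 C, 5% CO2. Growth inhibition read as loss of luminescence after adding luciferase detection reagent.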
# AMA1-RON2 inh: qHTS for Inhibitors of AMA1-RON; Towards Development of Antimalarial Drug Lead: Primary Screen. AlphaScreen AMA1-biotinylated RON2 peptide binding. Plasmodium falciparum AMA1 (3D7) - RON2 peptide interaction. 360,000 tested, 0.2% active. Potency, µM (top dose mostly 58.2 µM), for inactives: at the top dose activity change, negative = inhibition, usual class: inhibitors;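 further: 0% = vehicle wells and -100% = peptide control; nearly all actives have a fitted effect of over 45% in size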
#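 AMA1 (3D7) with his tag at 25 nM final met compounds first, then biotinylated RON2 peptide at 25 nM; detection used donor plus acceptor beads, 10 µg/mL apiece, read by AlphaScreen after 30 min at room temperature.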
# Active calls of the source: *; i = inactive; ? = inconclusive; / = no result given; [ ] = another dose, or the depositor's remark. Unless noted, the call rests on the fitted dose curve; in most records, active means well fitted curve in the direction sought with a large enough effect; inconclusive means small, poorly fitted or top-dose-only effect, or another doubt; inactive means no such curve, though single readings can be large; an effect the other way counts as inactive or inconclusive. Potency means the concentration at half of the fitted maximal effect.
SMILES,HCV inh,SARS PLpro yeast,NS1 inh,Pf growth 48h,Pf growth 96h,AMA1-RON2 inh
C=CC[C@@H](Cc1ccc(F)cc1)C(=O)OC[C@@H]1CCCN1C(=O)[C@@H](CC=C)CC(=O)NCCO,-5%,2%,/,/,/,5%
Cn1nnnc1SCC(=O)NC(=O)c1cccc([N+](=O)[O-])c1,17%,0%,2%,18%,84%,-3%
CCCCC(CC)COC1(c2ccccc2)OC(=O)c2ccccc21 (stereo not drawn),/,-23%,9%,9.3µM*,8.3µM*,12%
O=[N+]([O-])c1ccc2c(c1Nc1ccccc1)=NC1(CCCCC1)N=2,5%,-2%,17%,-9%,?,?
COc1ccc(/C=N/NC(=O)COc2ccccc2-c2ccccc2)cc1,5.6µM*,-4%,-2%,?,?,-5%
O=C(CN1CCN(Cc2ccccc2Cl)C1=O)NCCCN1CCOCC1,8%,-1%,1%,2%,20%,0%
CCOC(=O)c1sc(NC(=O)CN2C(=O)NC3(CC(C)CC(C)(C)C3)C2=O)c(C(=O)OCC)c1C (stereo not drawn),5%,17%,12%,8.3µM*,2.1µM*,15%
O=C(Nc1ccc(N2CCN(C(=O)c3ccccc3)CC2)c(Cl)c1)c1ccc(Br)o1,?,-13%,-59%,10µM*,60%,11%
Cc1ccc(-n2ncc3c(N4CCC5(CC4)OCCO5)ncnc32)c(C)c1,?,6%,7%,/,5.2µM*,9%
CCOC(=O)Cn1nc(C)c(NC(=O)COc2ccc(OC)cc2)c1C,9%,5%,0%,5%,16%,5%
O=C(O)C1CCN(C(=O)c2ccccc2N2C(=O)[C@@H]3Cc4c([nH]c5ccccc45)C(c4cccc(Cl)c4)N3C2=O)CC1 (stereo partly drawn),4%,4%,-35%,?,9.3µM*,-7%
CN(CC(=O)Nc1ccc(F)cc1)C(=O)c1ccc2ccccc2n1,3%,0%,/,2%,3%,-5%
CC(Sc1n[nH]c(N)n1)C(=O)Nc1cccc(S(=O)(=O)N2CCOCC2)c1 (stereo not drawn),5%,2%,/,-6%,-11%,?
CC(C)CCN1CCN(Cc2nc(-c3ccc(F)cc3)cs2)CC1CCO (stereo not drawn),1%,0%,1%,?,12µM*,-9%
C=CCN(CC=C)c1nc2ccccc2nc1C(C#N)C(=O)OC(C)C (stereo not drawn),?,-27%,-17%,10µM*,?,-9%
COc1cc(C(=O)Nc2sc3c(c2C(=O)NCc2ccco2)CCCC3)cc(OC)c1OC,?,12%,2%,/,1.7µM*,13%
CCCN1CCc2c(sc(NC(=O)c3ccc(S(=O)(=O)N(C)c4ccccc4)cc3)c2C(=O)NC)C1,?,4%,30%,3.3µM*,2.6µM*,-10%
Oc1ccc(F)c2cccnc12,?,0%,-2%,?,15µM*,67%
CC(NC(=O)c1ccc(Cl)c(S(=O)(=O)N2CCCCCC2)c1)c1cccnc1 (stereo not drawn),13µM*,-9%,/,12µM*,?,-2%
Cc1cccc(/C=N/n2c(-c3ccncc3)n[nH]c2=S)c1,8%,-9%,7%,11%,-14%,49%
COc1cccc(C(Nc2ccccn2)c2c(NC(=O)c3ccco3)sc(C)c2C)c1 (stereo not drawn),?,0%,-26%,8.3µM*,?,-25%
CCc1nnc(NS(=O)(=O)c2ccc(NC(=O)c3cccc(OC)c3)cc2)s1,15%,0%,22%,1%,2%,1%
O=C(NCc1ccccc1)C12CN(Cc3ccccc3)CC1C(c1cccc([N+](=O)[O-])c1)=NO2 (stereo not drawn),?,-24%,-2%,?,1%,-4%
CC/C(=N\OC(=O)c1ccc(OC(C)C)cc1)c1ccc(C)cc1,-12%,-16%,-76%,/,15µM*,-3%
O=C(Nc1ccccc1)n1cc(-c2ccccn2)c(N2CCOCC2)n1,9%,-1%,/,16%,16%,-26%
SMILES,HCV inh,SARS PLpro yeast,NS1 inh,Pf growth 48h,Pf growth 96h,AMA1-RON2 inh
CCOC(=O)c1sc(NC(=O)C2CC2)cc1C,-25%,-20%,-126%,?,?,-4%
Nc1ccc(C2(c3ccc(N)cc3)c3ccccc3C(=O)c3ccccc32)cc1,-7%,/,/,/,/,-26%
CC1=NN(c2ccccc2)C(=O)C1=Cc1ccccc1,/,/,/,/,/,-5%
COc1ccccc1NC(=O)Cn1nc(C(F)(F)F)c2c1CCCC2,-28%,-14%,-51%,14%,2.1µM*,9%
Cc1nn(C)c(C)c1CNC(=O)c1cc2n(n1)C(C(F)(F)F)CC(c1cccs1)N2 (stereo not drawn),?,2%,-10%,-6%,7.4µM*,3%
COc1ccc(-c2csc(N3CCN(S(=O)(=O)c4ccc5c(c4)NC(=O)CO5)CC3)n2)cc1,?,-3%,21%,8.3µM*,12µM*,3%
CCOC(=O)c1c(N=CN(C)C)c2cc([N+](=O)[O-])cnc2n1C,-27%,0%,0%,10%,14%,-5%
Cc1c(C(=O)N(Cc2ccccc2)C2CCS(=O)(=O)C2)oc2ccccc12 (stereo not drawn),-9%,-2%,-40%,14%,0%,11%
Cc1ccc(NC(=O)C2CCCN2S(=O)(=O)c2ccc3c(c2)n(C)c(=O)c(=O)n3C)cc1C (stereo not drawn),0%[8.37 µM],10%,-11%,6%,-11%,4%
Clc1ccc(-c2csc3ncnc(Cl)c23)cc1,-1%,-5%,-13%,?,?,-2%
CCOc1ccccc1NC(=O)CCc1nnc2ccc(N3CCC4(CC3)OCCO4)nn12,11%,20%,22%,?,-9%,-7%
CC(C)(C)c1ccc(OCCC(=O)Nc2cccc(S(=O)(=O)N3CCCCC3)c2)cc1,?,-3%,?,?,?,0%
Cc1cc(C)cc(OCC(=O)NNC(=O)c2cc(C)[nH]n2)c1,3%,-10%,12%,6%,?,23%
Cc1ccc2nc(N(CCCN(C)C)C(=O)c3ccc(S(=O)(=O)N4CCc5ccccc5C4)cc3)sc2c1,?,4%,-3%,?,?,?
O=C(CSc1nnc(-c2cccnc2)n1CCc1ccccc1)N1CCCCC1,15%,0%,0%,-1%,?,5%
COC(=O)c1cc(N/C(N)=N/c2nc(C)cc(C)n2)cc(C(=O)OC)c1,/,/,/,/,/,0%
